Reference: PubChem BioAssay AID1159580 (chemical genetic matrix, 2015)
Out of some 5,500 compounds screened, about 2,000 (36%) were called active. About 18% were inconclusive and are not listed. Cut-off read from the data, not from the text of the source: active = normalized growth mostly below about 0.91 (no sharp cut-off); inconclusive = no clear call, values can overlap the other calls; inactive = mostly above about 0.92. Some of the results follow.

Assay: chemical genetic growth profiling, strain panel (AID 1159580);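 note: tested at 20 µM; growth read once vehicle control cultures reached saturation at 30 °C; 1 = growth at the plate median or of vehicle wells; lower values mean less growth of the strain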
Settings: growth OD

Measured: normalized growth

CC(=O)OC1CCC2C3CCc4cc(O)ccc4C3CCC12C (stereo unspecified)
inactive: S. cerevisiae deletion strains, locus YJR075W, strain HOC1, stronger effect = lower value 0.919 | S. cerevisiae deletion strains, locus YKL009W, strain mrt4, stronger effect = lower value 0.923 | S. cerevisiae deletion strains, locus YKL068W, stronger effect = lower value 1.01 | S. cerevisiae deletion strains, locus YKL085W, strain MDH1 (second series), stronger effect = lower value 0.98 | S. cerevisiae deletion strains, locus YKL085W, strain MDH1, stronger effect = lower value 0.98 | S. cerevisiae deletion strains, locus YKL160W, strain elf1, stronger effect = lower value 0.904 | S. cerevisiae deletion strains, locus YKL190W, strain CNB1, stronger effect = lower value 1.01 | S. cerevisiae deletion strains, locus YKR001C, strain vps1, stronger effect = lower value 0.977 | S. cerevisiae deletion strains, locus YKR026C, strain gcn3, stronger effect = lower value 0.998 | S. cerevisiae deletion strains, locus YKR091W, strain srl3, stronger effect = lower value 1 | S. cerevisiae deletion strains, locus YLL001W, strain dnm1, stronger effect = lower value 0.963 | S. cerevisiae deletion strains, locus YLL026W, stronger effect = lower value 0.996 | S. cerevisiae deletion strains, locus YLL041C, strain sdh2, stronger effect = lower value 1.02 | S. cerevisiae deletion strains, locus YLR027C, strain aat2, stronger effect = lower value 0.976 | S. cerevisiae deletion strains, locus YLR039C, strain RIC1, stronger effect = lower value 0.86 | S. cerevisiae deletion strains, locus YLR058C, strain SHM2, stronger effect = lower value 0.971 | S. cerevisiae deletion strains, locus YLR102C, strain apc9, stronger effect = lower value 1.02 | S. cerevisiae deletion strains, locus YLR113W, strain HOG1, stronger effect = lower value 0.918 | S. cerevisiae deletion strains, locus YLR221C, strain rsa3, stronger effect = lower value 0.949 | S. cerevisiae deletion strains, locus YLR258W, strain gsy2, stronger effect = lower value 0.978 | S. cerevisiae deletion strains, locus YLR262C, strain YPT6, stronger effect = lower value 0.832 | S. cerevisiae deletion strains, locus YLR268W, strain sec22, stronger effect = lower value 0.97 | S. cerevisiae deletion strains, locus YLR320W, strain mms22, stronger effect = lower value 0.922 | S. cerevisiae deletion strains, locus YLR330W, strain CHS5, stronger effect = lower value 1.02 | S. cerevisiae deletion strains, locus YLR342W, strain FKS1 (second series), stronger effect = lower value 0.891 | S. cerevisiae deletion strains, locus YLR370C, strain arc18, stronger effect = lower value 0.98 | S. cerevisiae deletion strains, locus YLR371W, strain rom2, stronger effect = lower value 1.01 | S. cerevisiae deletion strains, locus YLR384C, strain iki3, stronger effect = lower value 0.964 | S. cerevisiae deletion strains, locus YLR418C, strain cdc73, stronger effect = lower value 0.941 | S. cerevisiae deletion strains, locus YML016C, strain PPZ1, stronger effect = lower value 1 | S. cerevisiae deletion strains, locus YML032C, strain rad52, stronger effect = lower value 0.954 | S. cerevisiae deletion strains, locus YML120C, strain ndi1, stronger effect = lower value 0.98 | S. cerevisiae deletion strains, locus YML124C, strain tub3, stronger effect = lower value 1.01 | S. cerevisiae deletion strains, locus YMR058W, strain fet3, stronger effect = lower value 0.983 | S. cerevisiae deletion strains, locus YMR078C, strain ctf18, stronger effect = lower value 1.02 | S. cerevisiae deletion strains, locus YMR125W, strain sto1, stronger effect = lower value 0.927 | S. cerevisiae deletion strains, locus YMR129W, stronger effect = lower value 1.01 | S. cerevisiae deletion strains, locus YMR205C, strain PFK2, stronger effect = lower value 0.954 | S. cerevisiae deletion strains, locus YMR223W, strain ubp8, stronger effect = lower value 0.969 | S. cerevisiae deletion strains, locus YMR231W, strain pep5, stronger effect = lower value 1.01 | S. cerevisiae deletion strains, locus YMR263W, strain SAP30, stronger effect = lower value 0.919 | S. cerevisiae deletion strains, locus YNL067W, strain RPL9B, stronger effect = lower value 0.945 | S. cerevisiae deletion strains, locus YNL071W, strain lat1, stronger effect = lower value 0.994 | S. cerevisiae deletion strains, locus YNL153C, strain GIM3, stronger effect = lower value 0.891 | S. cerevisiae deletion strains, locus YNL183C, strain NPR1, stronger effect = lower value 0.885 | S. cerevisiae deletion strains, locus YNL209W, strain ssb2, stronger effect = lower value 0.982 | S. cerevisiae deletion strains, locus YNL248C, strain rpa49, stronger effect = lower value 0.975 | S. cerevisiae deletion strains, locus YNL250W, strain rad50, stronger effect = lower value 1.01 | S. cerevisiae deletion strains, locus YNL271C, strain bni1, stronger effect = lower value 1.02 | S. cerevisiae deletion strains, locus YNL298W, strain CLA4, stronger effect = lower value 0.973 | S. cerevisiae deletion strains, locus YNL307C, strain MCK1, stronger effect = lower value 1 | S. cerevisiae deletion strains, locus YNL322C, strain KRE1 (second series), stronger effect = lower value 0.973 | S. cerevisiae deletion strains, locus YNL322C, strain KRE1, stronger effect = lower value 0.963 | S. cerevisiae deletion strains, locus YNR049C, strain mso1, stronger effect = lower value 1.01 | S. cerevisiae deletion strains, locus YNR052C, strain pop2, stronger effect = lower value 1.01 | S. cerevisiae deletion strains, locus YOL006C, strain TOP1, stronger effect = lower value 0.942 | S. cerevisiae deletion strains, locus YOL012C, strain htz1 1.3 | S. cerevisiae deletion strains, locus YOL147C, strain pex11, stronger effect = lower value 1.02 | S. cerevisiae deletion strains, locus YOR001W, strain rrp6, stronger effect = lower value 0.966 | S. cerevisiae deletion strains, locus YOR061W, strain CKA2, stronger effect = lower value 1 | S. cerevisiae deletion strains, locus YOR069W, strain VPS5, stronger effect = lower value 1.01 | S. cerevisiae deletion strains, locus YOR070C, strain gyp1, stronger effect = lower value 0.989 | S. cerevisiae deletion strains, locus YOR080W, strain dia2, stronger effect = lower value 0.998 | S. cerevisiae deletion strains, locus YOR083W, strain WHI5, stronger effect = lower value 0.904 | S. cerevisiae deletion strains, locus YOR106W, strain vam3, stronger effect = lower value 0.94 | S. cerevisiae deletion strains, locus YOR136W, strain idh2, stronger effect = lower value 0.994 | S. cerevisiae deletion strains, locus YOR144C, strain elg1, stronger effect = lower value 1 | S. cerevisiae deletion strains, locus YOR184W, strain ser1, stronger effect = lower value 0.945 | S. cerevisiae deletion strains, locus YOR231W, strain MKK1, stronger effect = lower value 0.96 | S. cerevisiae deletion strains, locus YOR265W, strain rbl2, stronger effect = lower value 0.998 | S. cerevisiae deletion strains, locus YOR270C, strain vph1, stronger effect = lower value 0.924 | S. cerevisiae deletion strains, locus YOR290C, strain snf2, stronger effect = lower value 0.971 | S. cerevisiae deletion strains, locus YOR316C, strain cot1, stronger effect = lower value 1.02 | S. cerevisiae deletion strains, locus YPL051W, strain arl3, stronger effect = lower value 0.959 | S. cerevisiae deletion strains, locus YPL055C, strain LGE1, stronger effect = lower value 0.842 | S. cerevisiae deletion strains, locus YPL078C, strain atp4, stronger effect = lower value 0.91 | S. cerevisiae deletion strains, locus YPL240C, strain hsp82, stronger effect = lower value 1.01 | S. cerevisiae deletion strains, locus YPL241C, strain CIN2, stronger effect = lower value 1.02 | S. cerevisiae deletion strains, locus YPL256C, strain CLN2, stronger effect = lower value 0.931 | S. cerevisiae deletion strains, locus YPR119W, strain clb2, stronger effect = lower value 1 | S. cerevisiae deletion strains, locus YPR141C, strain kar3, stronger effect = lower value 1.02 | S. cerevisiae deletion strains, locus YPR163C, strain tif3, stronger effect = lower value 1.03 | S. cerevisiae deletion strains, locus YPR167C, strain met16, stronger effect = lower value 1.01 | S. cerevisiae deletion strains, strain wtn01, stronger effect = lower value 0.995 | S. cerevisiae strains, strain wild type, stronger effect = lower value 0.967
active: S. cerevisiae deletion strains, locus YLR262C, strain YPT6 (second series), stronger effect = lower value 0.856 | S. cerevisiae deletion strains, locus YLR342W, strain FKS1, stronger effect = lower value 0.886 | S. cerevisiae deletion strains, locus YLR357W, strain rsc2, stronger effect = lower value 0.848 | S. cerevisiae deletion strains, locus YMR307W, strain GAS1, stronger effect = lower value 0.54 | S. cerevisiae deletion strains, locus YNL233W, strain BNI4, stronger effect = lower value 0.806 | S. cerevisiae deletion strains, locus YPL106C, strain sse1, stronger effect = lower value 0.848
